Results on ten compounds are retold here after PubChem BioAssay (NCATS).

Inconclusive results are not listed. The source made the active and inactive calls. Calls follow the shape of the dose curve; as a rule, active = well fitted curve in the direction sought with a large enough effect; inconclusive = small, poorly fitted or top-dose-only effect, or another doubt; inactive = no such curve, though single readings can be large; an effect the other way counts as inactive or inconclusive.

In assay [1] the target is Metallo-beta-lactamase type 2 (Klebsiella pneumoniae) (UniProt C7C422). Briefly: qHTS to identify inhibitors of the New Delhi Metallo-beta-lactamase (NDM): assay validation screen against the NCATS LOPAC Collection (AID 1794843).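 Also: nitrocefin turnover by NDM-1 measured as 485 nm absorbance at plateau.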 The essentials:
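NDM-1 at 2 nM final in 50 mM HEPES pH 7.0 with 1 uM ZnSO4 and 0.01% Tween20 was preincubated with library compounds in DMSO. Nitrocefin (50 uM stock) was then added, and absorbance at 485 nm was read at the kinetic plateau.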

Assay [2] has as its target Glutathione peroxidase 1 (Homo sapiens) (UniProt P07203). Description: Primary qHTS Assay for Inhibitors of Recombinant Selenoprotein Glutathione Peroxidase 1 (GPX1) (AID 1845191). Also: nearly all actives have a fitted effect of over 65% in size. The method, boiled down: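 Recombinant GPX1 (10 nM final) was preincubated with compound for 30 min at room temperature, then reacted with 1 mM GSH, 0.5 mM CHP, 0.5 mM NADPH and 100 nM glutathione reductase; NADPH fluorescence (340/450 nm) was read at 0 and 15 min.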
(In general: In qHTS, concentration-response curves come from the screen itself.)

In assay [3] the target is Phospholipid hydroperoxide glutathione peroxidase GPX4 (Homo sapiens) (UniProt P36969). Briefly: Primary qHTS Assay for Inhibitors of Recombinant Selenoprotein Glutathione Peroxidase 4 (GPX4) (AID 1845192). Also: nearly all actives have a fitted effect of over 65% in size. The essentials: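 GR-coupled readout: 100 nM GR, 1 mM GSH, 0.5 mM NADPH; NADPH fluorescence (ex 340/em 450 nm) read at t=0 and after 15 min RT. GPX4 200 nM, preincubated 30 min with compound; substrate 0.5 mM CHP.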

The nature of assay [4]: Quantitative High-Throughput drug screen in 47 multiple myeloma cell lines against the NCATS MIPE library collection: FR4_PLB cell viability assay (AID 1918924; also: nearly all actives have a fitted effect of over 35% in size; also: potency is read from the fitted curve at half-maximal effect). The essentials:
(§1)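 Viability readout: CellTiter-Glo luminescence following 5 min room-temperature incubation with reagent. Prior exposure: 48 h, 37C, humidified 5% CO2, 500 cells per well.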

Assay [5] can be described thus: Quantitative High-Throughput drug screen in 47 multiple myeloma cell lines against the NCATS MIPE library collection: Delta47_JCRB cell viability assay (AID 1918925; also: nearly all actives have a fitted effect of over 45% in size; also: potency is read from the fitted curve at half-maximal effect). The essentials: (§2)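 Relative luminescence from CellTiter-Glo served as the viability signal, referenced to DMSO-treated (100%) and cell-free medium (0%) controls. Treatment lasted 48 hours at 37C with 500 cells per well.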

Assay [6] can be described thus: Quantitative High-Throughput drug screen in 47 multiple myeloma cell lines against the NCATS MIPE library collection: EJM_DSMZ cell viability assay (AID 1918926; also: nearly all actives have a fitted effect of over 30% in size; also: potency is read from the fitted curve at half-maximal effect). The method, boiled down:
as §2

Assay [7] is described as follows: Quantitative High-Throughput drug screen in 47 multiple myeloma cell lines against the NCATS MIPE library collection: AMO1_DSMZ cell viability assay (AID 1918927; also: nearly all actives have a fitted effect of over 30% in size; also: potency is read from the fitted curve at half-maximal effect). The essentials:
as §2

Assay [8] is described as follows: Quantitative High-Throughput drug screen in 47 multiple myeloma cell lines against the NCATS MIPE library collection: ARP1_JJKsccF8 cell viability assay (AID 1918928; also: nearly all actives have a fitted effect of over 40% in size; also: potency is read from the fitted curve at half-maximal effect). The essentials: (§3)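 Myeloma cells, 500 per well, were exposed to MIPE 4.0 drugs by pin transfer for 48 h at 37 °C, 5% CO2. Viability was read as ATP luminescence with CellTiter-Glo, normalised to DMSO-only (100%) and medium-only (0%) wells.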

Assay [9] in a line: Quantitative High-Throughput drug screen in 47 multiple myeloma cell lines against the NCATS MIPE library collection: Karpas620_DSMZ cell viability assay (AID 1918959). Also: nearly all actives have a fitted effect of over 30% in size. Also: potency is read from the fitted curve at half-maximal effect. The method, boiled down: as §1
The nature of assay [10]: Quantitative High-Throughput drug screen in 47 multiple myeloma cell lines against the NCATS MIPE library collection: KMM1_JCRB cell viability assay (AID 1918960). Also: nearly all actives have a fitted effect of over 30% in size. Also: potency is read from the fitted curve at half-maximal effect. The method, boiled down: as §3
Assay [11] in a line: Quantitative High-Throughput drug screen in 47 multiple myeloma cell lines against the NCATS MIPE library collection: JIM3_ECACC cell viability assay (AID 1918963; also: nearly all actives have a fitted effect of over 35% in size; also: potency is read from the fitted curve at half-maximal effect). The essentials:
as §1

Assay [12] is described as follows: Quantitative High-Throughput drug screen in 47 multiple myeloma cell lines against the NCATS MIPE library collection: JIM1_ECACC cell viability assay (AID 1918964; also: potency is read from the fitted curve at half-maximal effect). The essentials:
as §2

Assay [13] deals with Luciferin 4-monooxygenase (Photinus pyralis) (UniProt P08659). Description: Primary firefly luciferase (FLuc) qHTS assay for identification of artifact compounds. (AID 1845220). Also: nearly all actives have a fitted effect of over 60% in size. The method, boiled down:
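qHTS, 15 min compound preincubation with substrate (10 uM luciferin, 10 uM ATP) at RT, then 10 nM FLuc; 5 min; luminescence; % inhibition vs no-enzyme/DMSO controls, 4-parameter Hill fit.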

Assay [14] relates to Nanoluciferase (engineered Oplophorus gracilirostris luciferase). Briefly: Primary Nanoluciferase (NLuc) qHTS assay for identification of artifact compounds. (AID 1845222). The method, boiled down: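 Luminescence read-out of secreted NLuc in S16 cell conditioned medium (1:55); compounds tested with 15 min RT preincubation, then Nano-Glo substrate 1:100, 5 min. % inhibition vs no-enzyme and DMSO controls, 4-parameter Hill fit.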

A short description of assay [15]: Primary redox qHTS assay for identification of artifact compounds. (AID 1845223). The method, boiled down: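 Amplex Red (25 uM) and HRP (250 mU/mL) in HBSS, with compounds for 15 min, then 250 uM DTT for 30 min, room temperature, dark. Fluorescence 525/598 nm read; normalized to DMSO and 10 uM DA3003; Hill fit.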
The nature of assay [16]: Quantitative High-Throughput drug screen in 47 multiple myeloma cell lines against the NCATS MIPE library collection: ARD_JJKsccE7 cell viability assay (AID 1918929; also: potency is read from the fitted curve at half-maximal effect). The essentials: as §2
The nature of assay [17]: Quantitative High-Throughput drug screen in 47 multiple myeloma cell lines against the NCATS MIPE library collection: Karpas417_ECACC cell viability assay (AID 1918961). Also: potency is read from the fitted curve at half-maximal effect. Particulars: Karpas417 myeloma viability, CellTiter-Glo ATP luminescence, 48 h; viability (% of DMSO): at 45.8 µM (top of the series). The essentials:
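Approved and investigational drugs from MIPE 4.0 were added by pin tool to 500 cells per well. After 48 hours at 37C, ATP-based CellTiter-Glo luminescence indicated remaining viability.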
(In general: In ATP-based viability assays light output follows the ATP content of the culture.)

A short description of assay [18]: Primary fluorescence-based thiol-reactive (MSTI) qHTS assay for identification of artifact compounds. (AID 1845221).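 Also: thiol-reactive compounds lower the probe fluorescence signal; nearly all actives have a fitted effect of over 65% in size.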 The method, boiled down: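 Probe: MSTI 4 uM, PBS pH 7.4, 2% DMSO. Incubation 1 h, RT, light-protected. Readout fluorescence 525/598 nm.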
A short description of assay [19]: Quantitative High-Throughput drug screen in 47 multiple myeloma cell lines against the NCATS MIPE library collection: KHM11_PLB cell viability assay (AID 1918962). Also: nearly all actives have a fitted effect of over 35% in size. Also: potency is read from the fitted curve at half-maximal effect. The method, boiled down: as §1

Chain of Phospholipid hydroperoxide glutathione peroxidase GPX4 (Homo sapiens) (P36969 whole entry, looked up): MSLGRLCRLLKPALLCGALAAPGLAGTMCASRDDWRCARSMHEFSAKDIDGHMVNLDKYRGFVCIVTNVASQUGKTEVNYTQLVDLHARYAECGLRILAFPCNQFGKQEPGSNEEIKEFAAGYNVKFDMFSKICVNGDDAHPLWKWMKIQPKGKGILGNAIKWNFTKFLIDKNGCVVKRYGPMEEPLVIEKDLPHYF
Chain of Glutathione peroxidase 1 (Homo sapiens) (P07203 whole entry, looked up): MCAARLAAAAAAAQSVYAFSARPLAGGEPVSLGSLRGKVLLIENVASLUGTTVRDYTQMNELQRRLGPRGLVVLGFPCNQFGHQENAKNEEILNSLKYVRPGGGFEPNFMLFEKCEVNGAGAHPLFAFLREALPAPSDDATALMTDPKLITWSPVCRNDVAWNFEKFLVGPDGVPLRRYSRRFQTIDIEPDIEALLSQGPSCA
Chain of Metallo-beta-lactamase type 2 (Klebsiella pneumoniae) (C7C422 whole entry, looked up): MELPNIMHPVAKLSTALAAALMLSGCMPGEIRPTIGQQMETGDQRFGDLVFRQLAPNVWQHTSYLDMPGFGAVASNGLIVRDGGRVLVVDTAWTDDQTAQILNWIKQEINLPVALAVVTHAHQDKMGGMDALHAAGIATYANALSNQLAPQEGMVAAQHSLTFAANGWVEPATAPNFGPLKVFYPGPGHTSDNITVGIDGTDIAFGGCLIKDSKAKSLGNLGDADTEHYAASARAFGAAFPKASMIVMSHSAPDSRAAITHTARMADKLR

As for `O=Nc1c(-c2c(O)[nH]c3cc(Br)ccc23)[nH]c2ccccc12`, in assay [1], the call was inactive. For the same compound, the Potency entry in [2], in [3] and in [4] was “inactive” in each case. Besides, the Potency in assay [5] was 5.9 µM (active); in assay [6] it was 14.8 µM (active); in assay [7] it was 1.05 µM (active); in [8] it was 14.8 µM (active); in assay [9], 8.33 µM (active); in assay [10], 5.26 µM (active). Besides, the values for the Potency in assay [11] and in assay [12] were 5.26 µM (active) and 1.32 µM (active), respectively.

Consider `CC(=O)N1CCN(c2ccc(OC[C@H]3CO[C@](Cn4ccnc4)(c4ccc(Cl)cc4Cl)O3)cc2)CC1`, for which the result in assay [1] was inactive. Moreover, the Potency result in assay [3] and in assay [12] was “inactive” in each case. Besides, the Potency in [5] is 18.7 µM (active); in [6] it was 8.33 µM (active); in assay [7], 7.43 µM (active); in assay [9] it was 5.26 µM (active); in [11] it was 11.8 µM (active).

Take `c1cnc2cc3c(cc2n1)C1CNCC3C1`: the compound was classed as inactive in [1], in [14] and in assay [15]. The Potency entry in [2], in assay [13], in [4], in assay [6], in assay [7] and in assay [8] was “inactive” each time. For the same compound, the Potency entry in [16], in [9], in assay [10], in assay [17], in assay [11] and in assay [12] was “inactive” each time.

Regarding `Nc1nc(OCc2ccccc2)c2[nH]cnc2n1`, the compound was called inactive in assay [1]. In addition, the Potency entry in [2], in assay [3], in assay [4], in assay [6] and in assay [9] was “inactive” throughout. Further, the figures for the Potency in assay [8], in assay [17] and in assay [11] were 20.9 µM (active), 16.6 µM (active) and 13.2 µM (active), respectively.

Regarding `CC(=O)NC[C@H]1CN(c2ccc(N3CCOCC3)c(F)c2)C(=O)O1`, the compound was classed as inactive in assay [1], in [14] and in assay [15]. The Potency result in assay [2], in assay [3], in assay [13], in [18], in [4] and in assay [6] was “inactive” in each case. The Potency result in assay [7], in assay [16], in assay [9] and in assay [11] was “inactive” in each case. For the same compound, in assay [8], the Potency was 18.7 µM (active).

As for `CCOC(=O)C(C)Oc1cccc2c(=O)n(CC(=O)Nc3ccc4c(c3)OCCO4)ccc12` (stereo not given), the compound was called inactive in assay [1]. Besides, the Potency result in assay [3], in [6], in assay [16], in assay [9] and in assay [12] was “inactive” in each case. The Potency in assay [7] is 16.6 µM (active); in assay [10], 13.2 µM (active).

Consider `O=c1c(O)c(-c2cc(O)c(O)c(O)c2)oc2cc(O)cc(O)c12`, for which the compound was called inactive in assay [1]. In addition, the Potency result in assay [2], in [3], in assay [5], in [6], in assay [7] and in [16] was “inactive” in each case. Also, the Potency entry in assay [9], in assay [19] and in [11] was “inactive” throughout.

Take `Cc1cccc(C#Cc2ccccc2)n1`: the result in assay [1] was inactive. Moreover, the Potency result in assay [2], in assay [4], in [5], in assay [6], in [7] and in [9] was “inactive” each time. For the same compound, the Potency result in assay [10] is “inactive”. The Potency in assay [8] was 20.9 µM (active).

As to `C[C@H](Cc1ccc(O)c(O)c1)[C@@H](C)Cc1ccc(O)c(O)c1`, in [1], the result was inactive. Also, the Potency in [4] is 2.09 µM (active); in assay [5], 16.6 µM (active); in assay [7] it was 7.43 µM (active); in assay [8] it was 20.9 µM (active); in assay [9] it was 5.26 µM (active). For the same compound, the Potency result in [12] is “inactive”.

For the compound `Cc1cc(Cl)ccc1OCCCC(=O)NO`, the compound was classed as inactive in assay [1]. The Potency result in assay [2] and in [3] was “inactive” each time. Besides, the Potency in assay [5] is 2.96 µM (active); in assay [6] it was 0.296 µM (active); in [16], 20.9 µM (active); in [19], 11.8 µM (active); in assay [11], 9.35 µM (active).
